# Assay results: the supplement of paper PMC10681739
# In all, about 4,100 sequences were measured (“arbitrary fluorescence units”: median about 780, highest 2% from about 22,000 on). The entries come from a sample that favours the highest values as a whole.
# Biological target: T1, ETS1 (UniProt P14921)
# T1 sequence: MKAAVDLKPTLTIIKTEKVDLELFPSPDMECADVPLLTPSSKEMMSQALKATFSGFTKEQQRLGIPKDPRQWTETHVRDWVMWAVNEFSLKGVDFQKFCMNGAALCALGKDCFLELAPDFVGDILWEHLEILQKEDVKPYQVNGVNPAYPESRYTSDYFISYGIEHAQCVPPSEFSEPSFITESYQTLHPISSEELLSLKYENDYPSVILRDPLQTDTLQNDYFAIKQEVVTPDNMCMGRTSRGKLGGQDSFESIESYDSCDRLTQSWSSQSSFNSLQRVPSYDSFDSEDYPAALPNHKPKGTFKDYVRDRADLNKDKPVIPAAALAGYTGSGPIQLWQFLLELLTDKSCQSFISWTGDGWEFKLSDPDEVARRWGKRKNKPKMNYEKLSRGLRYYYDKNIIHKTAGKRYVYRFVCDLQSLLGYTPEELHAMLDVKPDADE
# Assay: ETS1 binding intensity (PBM fluorescence), ETS1 alone (arbitrary fluorescence units); higher = stronger binding
# Details: ETS1 concentration 1 nM; RUNX1 concentration 0 nM
# Method in brief: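 Recombinant full-length human ETS1 was applied at 1 nM, without RUNX1, to double-stranded Agilent 4 × 180k arrays of 36-bp genomic probes carrying a mutated RUNX1 partner site, following standard PBM protocols. Detection used an anti-ETS1 antibody (Cell Signaling Technology 14069) and an Alexa488-conjugated secondary antibody, with scanning on a GenePix 4400A. Each sequence was printed as four replicate spots. Binding level is the spot fluorescence intensity, summarised across replicates and not normalised.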
row,Sequence,ETS1 binding intensity
1,CAGGACCCCTGTACTCCGGGTGAAGCGGAAGCGCAG,667
2,AACACTATTTCCTTTCTTGCTGCTCACATTTTAACA,4990
3,TGCTGCACCCCAGCCCCTTTCTCTTCCGGTTCTAGG,1850
4,GCCGCCGTAGATTCGACACAAAACCCGGAAGGACCC,530
5,GGGGCGATTACAGAACGGGTAACTCAGGATGATTCA,541
6,TTTCCACTTCCTGTTCTACTTGGGGCTACTGACTCA,25500
7,CACCCTCACGGAAACAGCTGTGTGTAAGCACCTCCA,585
8,TGACAGACCCGGAAATAAGAGGAGACAACACACTTG,4440
9,AGCACCCCATTCTACACCTCCAGCTCATCCTGCGTC,389
10,GCGAGAGGGAGGAAGTGACTCACCAACCCCAACAAA,2690
11,CTGACTTGTTGTAGTCTCTGCCACTTCCTGAGGTGT,668
12,AGTTTTCCGTCGGGCTCCCAGTGACGCCGAAGAGGT,2580
13,AACAGTACTTCCGGGGCAAGTGAGCGCCTACAAGGC,30400
14,CCGGGCGCCACTTCCGGTCCCCGTGGACACGTGACC,53800
15,TATATGCACAGGAAGTCCCTTACAACCTACTCTGTT,3590
16,CTCCAAGCCCAGAGAGCACCCCTTCCTGCCCGGACA,737
17,TGTGTAATCCCCACGACAACCTAGGAAGTGGGAAAA,410

row,Sequence,ETS1 binding intensity
1,AAATGAGCGGAGGTTGAGCCCTACTTCCGGTGGTGC,14100
2,ACGGAGCTGTAGTTTAACGTTTCCGGTTAGTGGCTA,9670
3,CCTGAGCGCCCGGAAGGAAGGCTGGGGTAGGTTGTC,756
4,CGCCTCATTTCCTGTGCAACTGCTGTAAAAATAGGA,22400
5,GGGCCCCTCAGCCCGACCGCCTGACCGGAAGTGCAG,5030
6,GCGCGGACTCCGGGAAGCTGAGCGGCAAAGACCGTG,359
7,ACCAAGTTTCGGGCAGGATCTTCCTGTAGTTTGCCT,566
8,GCTCGCAGCCCCAAGAGGTGGCCTTCGGTTCCGGGG,382
9,GGCGGGAGAGGAAGCCGGGCGGCCGAAGCTGCCTGT,811
10,TCCTGGCTGCCCCCAAGGCCAGGAAGAGCGAAAACA,434
11,GAACTTCCGGGACCACGTGACGTAGAACTACAACAA,32800
12,AAAGCATTTCCTGCCTTGACTTAACTACAAGACAGG,25700
13,TCGCTTCCGGTGTCGGTTACAGACTGGGGTTGCCAT,30000
14,CTCTTCCGGCCGCGAGGAGCGCGACAGCGGCCCCTG,14400
15,AGACCCTGTTGTCACATGGCAGGAAGTCTGCAGGTT,1060
16,AAACCAGAGGAAGTGGATTCCAACTACAAACCTCAC,1830
